Data taken from PubChem BioAssay AID1259343 (VanderVen Lab, College of Veterinary Medicine, Cornell …, 2017).
Out of some 6,200 compounds screened, about 2,900 (47%) were called active. The set was probably picked from earlier hits. The list shows a part of the results. A number with no mark means an inactive call. Cut-off read from the data, not from the text of the source: active = inhibition above about 50%; inactive = the rest.

Test: Mycobacterium tuberculosis growth inhibition, primary screen (AID 1259343)
Conditions: inhibition: at 10 µM, hits give high values; outcome: 10 uM

Structure (SMILES)	inhibition
COc1cccc(C(=O)NC(C)C23CC4CC(CC(C4)C2)C3)c1 (stereo not drawn)	62.8% (active)
Cc1ccn2c(=O)nc(SCCc3ccccc3)nc2c1	88.3% (active)
O=S(=O)(Nc1ccc(Br)cc1F)c1ccc(Cl)c(C(F)(F)F)c1	88.3% (active)
Oc1cccc2c(NC(=S)NC3CC4CCC3C4)cccc12 (stereo not drawn)	23.4%
COc1ccc(-n2cc(-c3ccccc3)c3c(NCC(OC)OC)ncnc32)cc1	19.7%
CC(C)c1noc(-c2ccc(NC(=O)N3CCCC3)cc2)n1	73.4% (active)
COc1cccc(C(=O)Oc2ccc(C(=O)COC(=O)C3CC(=O)N(C4CCCCC4)C3)cc2)c1 (stereo not drawn)	-11.2%
COCc1cccc(C(=O)Nc2nc(C3CC3)cs2)c1	5.98%
Cc1cc(/C=N\O)c(C)n1-c1ccc(-c2ccccc2)cc1	79.1% (active)
NC(=O)c1ccccc1OCc1ccccc1C(F)(F)F	42.9%
O=c1[nH]cnc2c1nnn2-c1ccc(OC(F)(F)F)cc1	49.2%
O=C(Cc1ccccc1Cl)NCc1cc(F)cc(F)c1	24%
Cc1cc(=O)[nH]c(-n2nc(-c3cccs3)cc2N)n1	-45.8%
COc1ccc(-c2cc(C(=O)NN=Cc3ccc(Br)cc3)[nH]n2)cc1	36.8%
O=S(=O)(Nc1ccc(Cl)cc1F)c1ccc(Cl)s1	-6.72%
NC(=O)c1ccsc1NC(=O)c1ccc([N+](=O)[O-])s1	-3.4%
CN(Cc1cccc(O)c1)c1nccc(CCC(F)(F)F)n1	54.8% (active)
CC(C)(C)c1nc(COc2cccc3c2CCCC3O)no1 (stereo not drawn)	5.49%
CN(CCCC1CCCC1)C(=O)c1cnon1	12.9%
C=CCSc1nnc(NC(=O)C2CCCCC2)s1	91.9% (active)
O=S(=O)(CCNc1ccc(Br)cc1)c1ccc(Cl)cc1	93.3% (active)
S=c1[nH]nc(-c2ccccc2)c2ccccc12	70.8% (active)
NCc1ccc(Oc2cccc(Cl)c2Cl)cc1	62.9% (active)
CC(Oc1ccc(Cl)cc1Cl)c1nc(-c2ccncc2)no1 (stereo not drawn)	43.3%
Fc1ccc(Oc2ccc3c(C4CC4)noc3n2)cc1	6.82%
Cc1ccc(C(O)c2ncc(-c3ccc(C(F)(F)F)cc3)[nH]2)cc1F (stereo not drawn)	61.8% (active)

Structure (SMILES)	inhibition
N#Cc1sc(-c2cccc(Cl)c2)cc1N	42.5%
O=S1(=O)CCC(=NNc2ccc(Cl)cc2)c2cc(F)ccc21	45%
Cc1nc2ccc(N)cc2s1	94.6% (active)
Nc1ncc(N=Nc2cccc(C(F)(F)F)c2)s1	2.91%
CCCNC(=O)COc1c(Cl)cc(Cl)c2ccc(C)nc12	72.1% (active)
CCCN(CC1CC1)c1oc(-c2ccc(F)cc2)nc1C#N	12.7%
COc1ccc2c(c1)OC1(O)COc3cc(OC)c(OC)cc3C1=C2 (stereo not drawn)	61.7% (active)
C=C(C)CSc1nnc2c(n1)[nH]c1ccccc12	61.6% (active)
O=C1c2cccc(O)c2CCN1Cc1ccc(Cl)cc1	58% (active)
O=C(O)c1cc(-c2ccc(F)cc2)nc2cc(-c3ccccc3)nn12	67.1% (active)
CCCCCNc1ncnc2sc3c(c12)CCCC3	-24.3%
CC(C)CSc1n[nH]c(=S)s1	100% (active)
Cc1sc2ncnc(N(C)Cc3nc(C4CC4)no3)c2c1C	-15.9%
CN(C)c1ccc(Nc2nc3ccccc3n3nnnc23)cc1	11.8%
CCOc1cc(Cl)ccc1NC(=O)Nc1cccnc1	32%
Cc1cc(NC(=O)c2ccc(F)c(F)c2)n(-c2nc3c(c(=O)[nH]2)CCC3)n1	-20.9%
COC(=O)c1ccc(C(=O)NNc2nc3c(C)cccc3s2)cc1	99.7% (active)
Cc1cc2cc(CNC(=S)Nc3ccccc3)ccc2n1C	49.3%
CCN(CC)S(=O)(=O)c1ccc(N=Nc2c(C)nn(-c3ccccc3)c2N)cc1	25.3%
CC(C)CCOc1ccc(C=C(C#N)C#N)cc1	51.5% (active)
O=C(CC1CCCC1)NCCCNC(=O)CC1CCCC1	7.09%
N#CC1(C(=O)Nc2nc(-c3ccc(Cl)s3)cs2)CCCC1	89.1% (active)
Cc1cc(-c2csc(NC3CCCC3)n2)c(C)n1CC1CCCO1 (stereo not drawn)	23.4%
CC(C)c1ccc(C(N)=S)cc1	99.7% (active)
CCCSc1ncccc1C(=O)Nc1ccc(-c2ccccc2)cc1	89.9% (active)
CCCc1cc(=O)[nH]c(SCCOc2ccc(Br)cc2)n1	18.1%

Structure (SMILES)	inhibition
CNc1cnc(-c2ccc(O)cc2C)cn1	9.26%
Cc1ccc(-c2csc(N)n2)cc1	101% (active)
Cc1oc(-c2ccc(F)cc2F)nc1CN(C)Cc1ccccc1C(F)(F)F	30.1%
CCN(CC)c1n[nH]c(-c2cccc(Cl)c2)n1	-6.42%
COc1ccccc1N1C(=O)C(Cl)=C(Nc2ccc(S(N)(=O)=O)cc2)C1=O	-0.54%
CCc1ccc(-c2cc(C(=O)N=Nc3c(O)[nH]c4ccccc34)[nH]n2)cc1	18.3%
CCCCOc1ccc(C(=O)Nc2cc(C)nn2-c2nc(C)cc(=O)[nH]2)cc1	101% (active)
CC(C)Cn1c(-c2ccco2)nc2c(c(=O)c3ccccc3n2C)c1=O	-27.4%
O=C(Cc1ccc(Br)cc1)NC1CCCC1	82.1% (active)
COc1ccc(NC(=O)CNS(=O)(=O)c2cnn(C)c2)cc1Cl	85.8% (active)
O=C(NNc1c(Cl)cc(Cl)cc1Cl)C1CCC1	47.8%
C(=Nn1c(-c2ccccc2)csc1=NC1CCCCC1)c1ccccn1	-31.1%
NS(=O)(=O)c1ccc(N2CCN(c3cccc(Cl)c3)CC2)nc1	52.9% (active)
O=C(c1ccccc1C(F)(F)F)N1CCC(c2nc(-c3ccc(Cl)cc3F)no2)CC1	15.5%
Cc1ccc(NCc2ccc(C(=O)NCC3(CO)CCC3)cc2)cc1	43.9%
CCOc1cc(C)ccc1NC(=O)CN1Cc2ccccc2C1	14.2%
O=C(CCCc1ccc(Cl)cc1)N1CCCC(CO)(Cc2ccc(F)cc2F)C1 (stereo not drawn)	18.9%
CC1CCC2(CC1)Oc1ccccc1C1CC(c3ccccc3)=NN12 (stereo not drawn)	55.7% (active)
COc1cccc(-c2ccccc2NC(=O)C2CCN(Cc3cccc(C)n3)CC2)c1	99.6% (active)
CN(Cc1ccc(-n2cccn2)cc1)S(=O)(=O)c1cccs1	10.7%
N[C@@H](C(=O)O)[C@@H](O)[C@H](O)[C@H](O)CO	-6.84%
Fc1ccc(CC2CCN(Cc3nc(CC4CC4)no3)CC2)cc1	83.5% (active)
O=C(CSc1nn(-c2ccc(F)cc2)c(=S)s1)Nc1cc(F)ccc1F	-1.19%
O=C(NCC(F)(F)F)c1cc(-c2ccccc2Cl)n[nH]1	30.1%
CC(Cc1ccco1)NC(=O)c1cc2c(s1)CCC2 (stereo not drawn)	93.1% (active)
COc1cccc(C2CC2C(=O)Nc2cnc(C3CC3)nc2)c1 (stereo not drawn)	37.3%

Structure (SMILES)	inhibition
COC(=O)CCc1nnc(NS(=O)(=O)c2ccc(C)c(C)c2)s1	48.8%
O=C(Cc1ccc(-c2ccccc2)cc1)NCC(c1ccsc1)N1CCCC1 (stereo not drawn)	37.7%
COc1ccc(-c2cc(CNC(=O)C3CC3)no2)cc1	30.7%
Cc1ccc(-n2cc(CN(C)Cc3cccnc3)c(-c3ccc(F)cc3)n2)cc1	46.4%
CCOC(=O)c1ccc(NC(=O)N2CCN(C(=O)c3cc4ccoc4n3Cc3cccc(OC)c3)CC2C)cc1 (stereo not drawn)	85.9% (active)
Oc1c(-c2ccccn2)sc2ccccc12	90.9% (active)
CN=c1scc(-c2c(-c3ccccc3)n(C)c3ccccc23)n1C	25.1%
CCNC(=S)Nc1ccc(NC(=S)NCC)cc1	63.7% (active)
CCc1ccc(-c2noc(CSc3nnc(N)s3)n2)cc1	12.6%
O=C(Cc1cccc(F)c1)NCc1ccc(Cl)s1	64.5% (active)
CC(=NNS(=O)(=O)c1cc(C)ccc1C)c1ccc2c(c1)Nc1ccccc1S2	57.9% (active)
C(=NNc1ccccc1)c1c[nH]c2ccccc12	52% (active)
Cc1cc(=O)[nH]c(-n2nc(C)cc2NC(=O)C(C)Oc2ccccc2)n1 (stereo not drawn)	99.8% (active)
CN(CCNc1ccc2c(c1)C(=O)CCC2)c1ccccc1	75.6% (active)
S=C(c1ccc(-c2ccc(Cl)c(Cl)c2)o1)N1CCOCC1	19.5%
Cc1cc(=O)[nH]c(-n2nc(C3CC3)cc2NC(=O)C(C)(C)Oc2ccc(Cl)cc2)n1	98.2% (active)
Cc1ccc(C(=O)NCCN(C)c2ccccc2)c(C)c1	35.9%
COc1ccc(/C=C(/C#N)c2c[nH]c3ccccc23)cc1	33.9%
CN(CC(=O)Nc1ccc(Cl)cc1Cl)Cc1ccsc1	34.7%
N#Cc1ncn(Cc2nc3scc(-c4ccc(Br)cc4)c3c(=O)[nH]2)n1	50.4% (active)
Cc1c(NC(=S)NC(=O)c2ccc(Br)o2)c(=O)n(-c2ccccc2)n1C	-13.3%
CCOc1ccccc1NC(=O)N1CCN(CCCOC(c2ccc(Cl)cc2)c2ccc(Cl)cc2)CC1	16.6%
FC(F)(F)c1ccc(Cn2ccnc2CNC2CCCCC2)cc1	21.3%
O=C1CNC(=S)N1c1ccc(Cl)cc1	-2.04%
N#Cc1ccc(C(=O)Nc2ccccc2N2CCCCCC2)cc1	39.7%
